Data from paper PMC9838217, “Structure of SALL4 zinc finger domain reveals link between AT-rich DNA binding and Okihiro syndrome”.
Substitutions are numbered along the chain they refer to.

target: T1, SALL4 ZFC4 WT (HT-SELEX) (Mus musculus, UniProt Q8BX22 870-940); test: HT-SELEX; high values mean tight binding; conditions: protein: recombinant; vector His6-GST; dsDNA, one strand shown
T1 sequence: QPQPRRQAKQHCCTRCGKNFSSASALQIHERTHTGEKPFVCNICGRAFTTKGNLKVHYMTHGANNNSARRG
Outline: (§1)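 Recombinant mouse SALL4 zinc finger cluster 4 (residues 870–940, 1 µg), purified, was mixed with library DNA (1.5 µg in the first cycle, 200 ng thereafter) in 100 µl of buffer containing 10 mM Tris–HCl pH 7.5, 50 mM NaCl, poly(dI-dC) and DTT, and left for 10 min at room temperature. Complexes were captured on Ni2+ beads, washed, amplified by PCR and reselected for up to 6 cycles in triplicate, after which MiSeq sequencing and a 6-mer scan followed. Binding signal is the read fraction of each canonical k-mer, given as fold change relative to the starting random library.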

Sequence | binding signal [fold-change vs cycle 0]
ACTCTA | 1.37 ± 0.0421
ACCTAG | 0.875 ± 0.0697
ACGAAG | 0.736 ± 0.0281
ACTGGG | 0.468 ± 0.0365
CACGTC | 0.427 ± 0.0304
ACAACT | 1.25 ± 0.0434
ACATGC | 0.613 ± 0.0259
AATCTA | 2.03 ± 0.138
AAAGCA | 1.06 ± 0.0392
CAAAAG | 1.03 ± 0.0267
AAGCTT | 1.18 ± 0.0611
ATAACG | 1.39 ± 0.0783
ATCAAA | 1.96 ± 0.105
CACTGC | 0.334 ± 0.0238
AAATCC | 1.19 ± 0.0372
AACAAG | 1.28 ± 0.0479
CTAAAA | 1.62 ± 0.0677
ATGCAG | 0.674 ± 0.0311
TACGGA | 0.719 ± 0.0383
AATGAA | 2.19 ± 0.104

Sequence | binding signal [fold-change vs cycle 0]
ATTCCG | 0.646 ± 0.0192
AAATAG | 1.7 ± 0.0926
AGCACT | 0.65 ± 0.0278
GTATGA | 1.51 ± 0.0577
CCCCTC | 0.31 ± 0.0217
GGATCC | 0.489 ± 0.0186
AGGTGA | 0.887 ± 0.0607
CCCGAA | 0.314 ± 0.0034
GACTGA | 0.805 ± 0.0317
GACCAA | 0.62 ± 0.021
CTGGGA | 0.455 ± 0.0297
CGGAAA | 0.548 ± 0.0301
AACACG | 0.6337 ± 0.00219
AACCGG | 0.336 ± 0.0219
GATACC | 0.884 ± 0.044
CAGCTC | 0.332 ± 0.0301
CGAGGA | 0.409 ± 0.0195
CTAGAG | 0.862 ± 0.0503
AGACCT | 0.753 ± 0.0476
GGTAAC | 0.927 ± 0.0412

target: T2, SALL4 ZFC4 R900W (HT-SELEX) (Mus musculus, UniProt Q8BX22 870-940, R900W); test: HT-SELEX; high values mean tight binding; conditions: protein: recombinant; vector His6-GST; dsDNA, one strand shown
T2 sequence: T1 sequence with R31W
Outline: as §1

Sequence | binding signal [fold-change vs cycle 0]
ACTCTA | 1.48 ± 0.0703
ACCTAG | 0.986 ± 0.0422
ACGAAG | 0.869 ± 0.0387
ACTGGG | 0.547 ± 0.0062
CACGTC | 0.52 ± 0.0494
ACAACT | 1.37 ± 0.0317
ACATGC | 0.7108 ± 0.0052
AATCTA | 2 ± 0.0814
AAAGCA | 1.13 ± 0.0246
CAAAAG | 1.17 ± 0.0219
AAGCTT | 1.27 ± 0.0133
ATAACG | 1.3 ± 0.0579
ATCAAA | 1.83 ± 0.114
CACTGC | 0.388 ± 0.00394
AAATCC | 1.27 ± 0.0238
AACAAG | 1.5 ± 0.0772
CTAAAA | 1.63 ± 0.131
ATGCAG | 0.754 ± 0.0134
TACGGA | 0.834 ± 0.0149
AATGAA | 2.17 ± 0.105

Sequence | binding signal [fold-change vs cycle 0]
ATTCCG | 0.697 ± 0.0273
AAATAG | 1.74 ± 0.095
AGCACT | 0.746 ± 0.0409
GTATGA | 1.49 ± 0.0331
CCCCTC | 0.35 ± 0.0216
GGATCC | 0.559 ± 0.0217
AGGTGA | 0.987 ± 0.0758
CCCGAA | 0.403 ± 0.0174
GACTGA | 0.959 ± 0.0214
GACCAA | 0.733 ± 0.0369
CTGGGA | 0.528 ± 0.00656
CGGAAA | 0.591 ± 0.00691
AACACG | 0.737 ± 0.0205
AACCGG | 0.391 ± 0.0169
GATACC | 0.969 ± 0.034
CAGCTC | 0.394 ± 0.00722
CGAGGA | 0.5 ± 0.0275
CTAGAG | 1 ± 0.0918
AGACCT | 0.917 ± 0.0202
GGTAAC | 1.08 ± 0.0236

target: T3, SALL4 ZFC4 G921D (HT-SELEX) (Mus musculus, UniProt Q8BX22 870-940, G921D); test: HT-SELEX; high values mean tight binding; conditions: protein: recombinant; vector His6-GST; dsDNA, one strand shown
T3 sequence: T1 sequence with G52D
Outline: as §1

Sequence | binding signal [fold-change vs cycle 0]
ACTCTA | 1.43 ± 0.113
ACCTAG | 1.04 ± 0.0407
ACGAAG | 0.9 ± 0.0184
ACTGGG | 0.615 ± 0.0193
CACGTC | 0.633 ± 0.0372
ACAACT | 1.38 ± 0.0748
ACATGC | 0.774 ± 0.017
AATCTA | 1.8 ± 0.18
AAAGCA | 1.14 ± 0.0213
CAAAAG | 1.153 ± 0.00875
AAGCTT | 1.24 ± 0.0566
ATAACG | 1.23 ± 0.0819
ATCAAA | 1.69 ± 0.154
CACTGC | 0.511 ± 0.0704
AAATCC | 1.24 ± 0.0539
AACAAG | 1.39 ± 0.0671
CTAAAA | 1.51 ± 0.106
ATGCAG | 0.818 ± 0.0231
TACGGA | 0.856 ± 0.0265
AATGAA | 1.89 ± 0.135

Sequence | binding signal [fold-change vs cycle 0]
ATTCCG | 0.798 ± 0.0236
AAATAG | 1.58 ± 0.0914
AGCACT | 0.859 ± 0.0159
GTATGA | 1.38 ± 0.0706
CCCCTC | 0.456 ± 0.0591
GGATCC | 0.643 ± 0.0527
AGGTGA | 1.04 ± 0.0735
CCCGAA | 0.512 ± 0.0767
GACTGA | 0.953 ± 0.0219
GACCAA | 0.845 ± 0.0391
CTGGGA | 0.594 ± 0.0357
CGGAAA | 0.694 ± 0.0765
AACACG | 0.823 ± 0.0377
AACCGG | 0.498 ± 0.0509
GATACC | 1.04 ± 0.0218
CAGCTC | 0.526 ± 0.0361
CGAGGA | 0.587 ± 0.0701
CTAGAG | 1.03 ± 0.068
AGACCT | 0.963 ± 0.0152
GGTAAC | 1.06 ± 0.0314
